Cycloheximide cs = counter-screen for Shiga toxin inhibitors: cycloheximide protein synthesis inhibition; cell reporter, cycloheximide protein synthesis inhibition counterscreen; max response, %; hit rate 12% among 300,000; in the data active means max response mostly above about 13%, no sharp cut-off; inactive means mostly below about 14%; further: read at 38.3 µM for the half of the compounds with a filed dose
Pf growth 48h = P. falciparum growth inhibition at 48 hours (one generation) | P. falciparum luciferase growth in erythrocytes, 48 h | Potency, µM (series often up to 28.7 µM), hits mostly inhibitors | hit rate 5.9% among 310,000 | AID 504832
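Luciferase-expressing parasites in RBCs, 2% Hct / 0.1% parasitemia final; RPMI 1640 + 0.5% Albumax; 37 C, 5% CO2, one generation; luminescence read-out, lower signal = inhibition.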
Pf growth 96h = P. falciparum growth inhibition at 96 hour, primary screen for plastid delayed-death inhibitors. P. falciparum luciferase reporter growth, 96 h. Potency, µM (top dose mostly 28.7 µM), most hits filed as inhibitors. hit rate 6.9% among 320,000
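96 h incubation, 37 C, 5% CO2, of luciferase-reporter P. falciparum-infected RBCs (2% hematocrit, 0.05% parasitemia final) with test compounds; endpoint luminescence.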
Shiga toxin inh = Shiga toxin inhibition; Vero cells, Shiga toxin protein synthesis inhibition reporter; inhibition, % at 38.7 µM; hit rate 9.2% among 290,000; in the data active means inhibition mostly above about 28%, no sharp cut-off; inactive means mostly below about 43%
LmPK inhibitor = LmPK (Leishmania mexicana) enzyme inhibition. Q27686. purified LmPK, Kinase-Glo ATP luminescence, 1 h. Potency, µM (top dose mostly 57.5 µM), hits mostly inhibitors. hit rate 0.37% among 290,000
Target sequence (Q27686 whole entry, looked up): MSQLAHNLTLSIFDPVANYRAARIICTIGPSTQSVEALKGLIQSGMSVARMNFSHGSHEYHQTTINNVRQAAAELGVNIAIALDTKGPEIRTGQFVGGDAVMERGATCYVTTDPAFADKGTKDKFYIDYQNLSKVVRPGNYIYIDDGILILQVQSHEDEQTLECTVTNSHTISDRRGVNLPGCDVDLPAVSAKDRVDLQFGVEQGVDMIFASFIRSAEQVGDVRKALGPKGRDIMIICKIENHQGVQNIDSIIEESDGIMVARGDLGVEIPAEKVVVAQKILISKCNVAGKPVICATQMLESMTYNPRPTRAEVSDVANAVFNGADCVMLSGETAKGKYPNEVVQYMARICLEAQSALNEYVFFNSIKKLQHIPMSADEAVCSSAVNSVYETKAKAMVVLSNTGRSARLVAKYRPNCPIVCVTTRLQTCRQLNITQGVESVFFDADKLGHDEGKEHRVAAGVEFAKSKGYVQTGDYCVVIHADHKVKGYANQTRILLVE
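Pyruvate kinase activity monitored as ATP production (luciferase luminescence). Conditions: 0.1 nM enzyme, 0.5 mM PEP, 0.1 mM ADP, 1 h, RT; normalized against uninhibited and no-enzyme wells.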
Numbers stand for hits; [ ] = another dose, or the depositor's remark. Hits are enriched below; roughly 22% of the tested compounds scored in any of these assays. Unless noted, the call rests on the fitted dose curve; in most records, active means well fitted inhibition curve with a large enough effect; inconclusive means small, poorly fitted or top-dose-only effect, or another doubt; inactive means no such curve, though single readings can be large or run the other way.

How did Nc1cccc(NC(=O)c2cccs2)c1 do in these assays?
Cycloheximide cs: 14.6; Pf growth 48h: inactive; Pf growth 96h: inactive; Shiga toxin inh: inactive; LmPK inhibitor: inactive

How did CCn1c(SCC(=O)c2ccc(Cl)cc2)nnc1-c1ccoc1C do in these assays?
Cycloheximide cs: 33; Pf growth 48h: inconclusive; Pf growth 96h: 15µM; Shiga toxin inh: 17; LmPK inhibitor: inactive

Results for CCNC(=O)COc1ccc(Br)cc1Cl ?
Cycloheximide cs: 28; Pf growth 48h: inactive; Pf growth 96h: inactive; Shiga toxin inh: 60; LmPK inhibitor: inactive

How did CC1CCN(C2=C(NS(=O)(=O)c3ccc(Br)cc3)C(=O)c3ccccc3C2=O)CC1 do in these assays?
Cycloheximide cs: 32; Pf growth 48h: inconclusive; Pf growth 96h: inconclusive; Shiga toxin inh: 38; LmPK inhibitor: inactive

Results for Cc1ccc(/C=N/NC(=O)c2nnn(-c3nonc3N)c2-c2ccc3c(c2)OCO3)s1 ?
Cycloheximide cs: inactive; Pf growth 48h: 0.262µM; Pf growth 96h: inconclusive; Shiga toxin inh: inactive; LmPK inhibitor: inactive

Results for COC(=O)C(NC(=O)COc1ccccc1)(Nc1nc2c(s1)CCCC2)C(F)(F)F (centres undefined) ?
Cycloheximide cs: inactive; Pf growth 48h: inconclusive; Pf growth 96h: 10µM; Shiga toxin inh: inactive; LmPK inhibitor: inactive

What do the screens show for `CC1(CCc2ccccc2)NC(=O)N(CC(=O)Nc2ccccc2C#N)C1=O` (centres undefined)?
Pf growth 48h: inactive; Pf growth 96h: inactive

How did CC(=O)Nc1ccc2nc(NC(=O)c3cccnc3)sc2c1 do in these assays?
Cycloheximide cs: 27; Pf growth 48h: inactive; Pf growth 96h: inactive; Shiga toxin inh: 46; LmPK inhibitor: inactive

How did COc1ccc(N(C)C(=O)c2onc3c2CCCC3)cc1 do in these assays?
Cycloheximide cs: inactive; Pf growth 48h: inactive; Pf growth 96h: inactive; Shiga toxin inh: inactive; LmPK inhibitor: inactive

What do the screens show for `CC(=O)Cc1nsc(NC(=O)c2cccc(F)c2)n1`?
Cycloheximide cs: 40.7; Pf growth 48h: inactive; Pf growth 96h: inconclusive; Shiga toxin inh: 71.6; LmPK inhibitor: inactive

Results for COc1ccc(C(=O)Oc2cccc3cccnc23)cc1[N+](=O)[O-] ?
Cycloheximide cs: inactive; Pf growth 48h: inactive; Pf growth 96h: inactive; Shiga toxin inh: inactive; LmPK inhibitor: inactive

How did O=C(Nc1nccc(-c2cccs2)n1)c1cccs1 do in these assays?
Cycloheximide cs: 31; Pf growth 48h: inactive; Pf growth 96h: inactive; Shiga toxin inh: 67; LmPK inhibitor: inactive

What do the screens show for `O=C(O)c1nn(-c2cccc(Cl)c2)c(=O)cc1O`?
Cycloheximide cs: inactive; Pf growth 48h: inactive; Pf growth 96h: inactive; Shiga toxin inh: inactive; LmPK inhibitor: inactive

What do the screens show for `O=C(NC(=S)N1CCCc2ccccc21)c1ccc([N+](=O)[O-])cc1`?
Cycloheximide cs: 47.4; Pf growth 48h: inconclusive; Pf growth 96h: 7.38µM; Shiga toxin inh: 58.5; LmPK inhibitor: inactive

Results for Nc1ncc(-c2ccc([N+](=O)[O-])cc2)cn1 ?
Cycloheximide cs: inactive; Pf growth 48h: inactive; Pf growth 96h: inactive; Shiga toxin inh: inactive; LmPK inhibitor: inactive

What do the screens show for `COc1cc(C(=O)N2CCCN(C)CC2)cc(OC)c1C`?
Cycloheximide cs: inactive; Pf growth 48h: inactive; Pf growth 96h: inactive; Shiga toxin inh: inactive; LmPK inhibitor: inactive

How did CC1(C)CC(NCc2cccc([N+](=O)[O-])c2)CC(C)(C)N1 do in these assays?
Cycloheximide cs: 17; Pf growth 48h: inactive; Pf growth 96h: inactive; Shiga toxin inh: inactive; LmPK inhibitor: inactive

What do the screens show for `Cc1ccc(C2Nc3ccccc3-c3nc4ccccc4n32)o1` (centres undefined)?
Cycloheximide cs: 53.7; Pf growth 48h: inactive; Pf growth 96h: inactive; Shiga toxin inh: 66.8; LmPK inhibitor: inactive

How did CCOC(=O)c1ccc(N/C=C/C(=O)c2ccccc2)cc1 do in these assays?
Cycloheximide cs: 42.9; Pf growth 48h: inactive; Pf growth 96h: inconclusive; Shiga toxin inh: 53.8; LmPK inhibitor: inactive

What do the screens show for `COc1ccccc1NC(=O)CSc1nnnn1C1CCCC1`?
Cycloheximide cs: inactive; Pf growth 48h: inactive; Pf growth 96h: inactive; Shiga toxin inh: inactive; LmPK inhibitor: inactive

How did CCN(c1ccccc1)S(=O)(=O)c1ccc(C(=O)Oc2ccc(C(C)=O)cc2)cc1 do in these assays?
Cycloheximide cs: inactive; Pf growth 48h: inactive; Pf growth 96h: inactive; Shiga toxin inh: inactive; LmPK inhibitor: inactive

What do the screens show for `CN(C)CCCN1c2ccccc2Sc2ccc(Cl)cc21`?
Cycloheximide cs: inactive; Pf growth 48h: 10µM; Pf growth 96h: inconclusive; Shiga toxin inh: inactive; LmPK inhibitor: inactive

What do the screens show for `COc1cc(CO)c(Br)cc1OCC(=O)Nc1ccccc1C`?
Cycloheximide cs: 31.8; Pf growth 48h: inactive; Pf growth 96h: inconclusive; Shiga toxin inh: inactive; LmPK inhibitor: inactive[11.5 µM]

What do the screens show for `O=C(Nc1ccccc1)Nc1cccc2ccccc12`?
Cycloheximide cs: 19; Pf growth 48h: inactive; Pf growth 96h: inactive; Shiga toxin inh: inactive; LmPK inhibitor: inactive

How did O=C(NCCCNC(=O)c1cnccn1)c1ccc(Br)cc1 do in these assays?
Cycloheximide cs: inactive; Pf growth 48h: inactive; Pf growth 96h: inconclusive; Shiga toxin inh: inactive; LmPK inhibitor: inactive

How did COc1ccc(-n2c(-c3ccc(Br)cc3)c[n+]3c2SC(C)C3)cc1 (centres undefined) do in these assays?
Cycloheximide cs: inactive; Pf growth 48h: 0.33µM; Pf growth 96h: inconclusive; Shiga toxin inh: inactive; LmPK inhibitor: inactive

Results for N/C(=N\N=C\c1ccc([N+](=O)[O-])cc1)c1nonc1N ?
Cycloheximide cs: 51; Pf growth 48h: inactive; Pf growth 96h: inactive; Shiga toxin inh: 91; LmPK inhibitor: inactive

Results for O=C1CCC(c2ccc3c(c2)CCC3)=NN1 ?
Cycloheximide cs: inactive; Pf growth 48h: inactive; Pf growth 96h: inactive; Shiga toxin inh: inactive; LmPK inhibitor: inactive

How did C/C(=N/NC(=O)c1ccc(-c2ccccc2)cc1)c1cc(O)cc(O)c1 do in these assays?
Cycloheximide cs: inactive; Pf growth 48h: inactive; Pf growth 96h: inactive; Shiga toxin inh: inactive; LmPK inhibitor: inactive

Results for Cc1ccc(CNC(=O)C2CN(S(C)(=O)=O)c3cc(Cl)ccc3O2)cc1 (centres undefined) ?
Cycloheximide cs: inactive; Pf growth 48h: inactive[1.15 µM]; Pf growth 96h: inactive[1.15 µM]; Shiga toxin inh: inactive; LmPK inhibitor: inactive

What do the screens show for `CCCCN1C(=O)/C(=C/C=C2/CC(C)(C)CN2C)SC1=S`?
Cycloheximide cs: 30; Pf growth 48h: inactive; Pf growth 96h: inconclusive; Shiga toxin inh: inactive; LmPK inhibitor: inactive

How did Cc1cccc(Nc2ncnc(N)n2)c1 do in these assays?
Cycloheximide cs: inactive; Pf growth 48h: inactive; Pf growth 96h: inactive; Shiga toxin inh: inactive; LmPK inhibitor: inactive

Results for CCNc1nc(NCC)nc(SCCOC(=O)Nc2ccc(Cl)cc2Cl)n1 ?
Cycloheximide cs: inactive; Pf growth 48h: inactive; Pf growth 96h: inactive; Shiga toxin inh: inactive; LmPK inhibitor: inactive

What do the screens show for `Cc1cc(NC(=O)C2CC(c3ccccc3Cl)=NO2)no1` (centres undefined)?
Cycloheximide cs: inactive; Pf growth 48h: inactive; Shiga toxin inh: inactive; LmPK inhibitor: inactive

How did Nc1c(C(=O)NCCN2CCOCC2)c2nc3ccccc3nc2n1CCc1ccccc1F do in these assays?
Cycloheximide cs: inactive; Pf growth 48h: inconclusive; Pf growth 96h: 13µM; Shiga toxin inh: inactive; LmPK inhibitor: inactive

Results for O=C(C1CC(c2ccc(Cl)c(Cl)c2)=NO1)N1CCC2(CC1)OCCO2 (centres undefined) ?
Cycloheximide cs: 28; Pf growth 48h: inactive; Pf growth 96h: inactive; Shiga toxin inh: 117; LmPK inhibitor: inactive

How did O=c1cc(-c2cccc(F)c2)[nH]c2cc(F)ccc12 do in these assays?
Cycloheximide cs: inactive; Shiga toxin inh: inactive

Screening data as filed in PubChem BioAssay.
